From PubChem BioAssay
TDP1 cell noCPT: qHTS for Inhibitors of human tyrosyl-DNA phosphodiesterase 1 (TDP1): qHTS in cells in absence of CPT; DT40 Tdp1-/- hTDP1 cells, no CPT, ATP luminescence, 48 h; Potency, µM (titrated, usually from 46.2 µM), hits mostly inhibitors; hit rate 15% among 420,000; AID 686978, 2013; further: nearly all actives have a fitted effect of over 55% in size
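Cells were dispensed at 400 per well, compounds added by pin tool, plates incubated ≥48 hr at 37 °C, then CellTiter-Glo added for 30 min at room temperature before luminescence reading. Line: DT40 Tdp1-/- complemented with hTDP1; camptothecin omitted.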
HT1080NT lethal: kills 2HG-producing HT-1080-NT fibrosarcoma cells; HT-1080-NT fibrosarcoma viability, CellTiter-Glo ATP luminescence, 48 h; Potency, µM (titrated, usually from 46.1 µM), hits mostly cytotoxic; hit rate 1.6% among 360,000; AID 686970;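 further: NT is the 2HG producing partner of a matched IDH1 knockdown line; nearly all actives have a fitted effect of over 55% in size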
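Read-out is CellTiter-Glo luminescence after 10 minutes at room temperature, following 48 hours' compound treatment of HT-1080-NT cells (750 cells/well, RPMI, 5% FBS, 37 degrees C).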
IL-1B inflam inh: inhibitors of inflammasome signaling (IL-1 beta secretion) | THP-1 LPS/ATP IL-1B secretion, AlphaLISA, 16 h; stronger effect = lower value | activity change, % at 57.5 µM | hit rate 4.7% among 360,000; in the data active means activity change below about -50%; inconclusive means mostly about -30% to -49%
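Secreted IL-1B measured by AlphaLISA bead assay after 16 h compound exposure of THP-1 cells; compounds (final up to 57.5 uM) added 1 h before LPS (250 ng/mL) and ATP (1.25 mM) stimulation; lower signal means less secretion.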
TDP1 cell CPT: growth inhibition of DT40 Tdp1-/-;hTDP1 cells with camptothecin (screen for TDP1 inhibitors). chicken DT40 Tdp1-/-;hTDP1 cells + 20 nM CPT, ATP luminescence, 48 h. Potency, µM (titrated, usually from 46.2 µM), usual class: inhibitors. hit rate 12% among 420,000; further: nearly all actives have a fitted effect of over 55% in size
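Cell growth measured by CellTiter-Glo luminescence after a minimum 48 h, 37 C compound exposure with 20 nM CPT in Tdp1-knockout DT40 cells stably expressing hTDP1, seeded 400/well; qHTS titration format.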
HT1080 IDH1KD tx: toxicity to HT-1080 IDH1 knockdown cells (counter line). HT-1080 IDH1 knockdown viability, ATP luminescence, 48 h. Potency, µM (series often up to 46.1 µM), hits mostly cytotoxic. hit rate 2% among 360,000. AID 686971
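In this qHTS, HT-1080 cells depleted of IDH1 are exposed for 48 h at 37 °C to compound titrations. Toxicity is scored from CellTiter-Glo luminescence, with DMSO as full viability and medium alone as none.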
Numbers stand for hits; 0 = inactive; ? = inconclusive; - = no result given; [ ] = another dose, or the depositor's remark. Rows were chosen to be rich in hits. Some 19% of all compounds tested hit in one or more screens of this group. Unless noted, the call rests on the fitted dose curve; in most records, active means well fitted curve in the direction sought with a large enough effect; inconclusive means small, poorly fitted or top-dose-only effect, or another doubt; inactive means no such curve, though single readings can be large; an effect the other way counts as inactive or inconclusive.

SMILES	TDP1 cell noCPT	HT1080NT lethal	IL-1B inflam inh	TDP1 cell CPT	HT1080 IDH1KD tx
Cc1cccc2cc(C#N)c(NCCNS(=O)(=O)c3ccc4c(c3)OCCO4)nc12	0	0	0	0	0
Cc1c(Cl)cccc1Nc1nc(N)nc(CN2CCc3ccccc3C2)n1	0	0	?	0	0
O=C(CCc1ccccc1)Nc1cc(C(F)(F)F)ccc1Cl	0	0	0	0	0
O=C(N/N=C/C=C/c1ccccc1[N+](=O)[O-])c1cc(-c2ccccc2)n[nH]1	15µM	0	0	16µM	0
COc1ccccc1C(=O)Nc1ccc(S(=O)(=O)Nc2nc(C)cc(C)n2)cc1	0	-	-	0	-
COc1ccccc1CN1CCOc2ccc(C(C)(O)CN(C)C)cc2C1 (stereo unspecified)	0	-	-	0	-
C=C1c2nc3ccccc3n2C=C(c2ccc(C)cc2)N1c1ccccc1	13µM	21µM	0	8.2µM	18µM
Cc1nc(NCCc2cnc[nH]2)c2oc3ccccc3c2n1	0	0	0	0	0
CC[n+]1c(/C=C/c2cc([N+](=O)[O-])ccc2O)ccc2ccccc21	23.1µM	0	0	?	0
COc1ccc(-c2nc3ccccc3o2)cc1NC(=O)C(C)Oc1ccc(Cl)cc1Cl (stereo unspecified)	23µM	-	-	?	-
Cc1cc(C(=O)NCCCN(C)C)c2ccccc2n1	0	0	0	0	0
CC(=O)C(N=Nc1ccccc1)(Sc1nnc(-c2ccccc2)n1-c1ccccc1)C(C)=O	16µM	0	0	?	0
Clc1ccccc1/C=C/c1ccnc2ccccc12	?	0	0	?	0
Cc1ccc(Cl)cc1NC(=O)c1cc(-c2ccc3c(c2)OCCO3)on1	?	-	-	14.6µM	-
COc1ccc(-c2nc(CN3CCC(C(=O)NCCCN4CCN(c5ccccc5F)CC4)CC3)c(C)o2)cc1OC	1.2µM	-	-	?	-
O=C(NNC(=O)c1cccc(S(=O)(=O)Nc2ccccc2F)c1)c1ccncc1	0	0	0	0	0
CCc1ccc(NS(=O)(=O)c2ccc3[nH]cc(C(=O)NC4CCCC4)c(=O)c3c2)cc1	?	-	-	0	-
Cc1c(C(=O)NCc2ccc(F)cc2)sc2nc(-c3ccccc3)cn12	?	-	-	18µM	-
CN(Cc1ccccc1)C(=O)CC(c1ccccc1)c1cc(Cl)ccc1O (stereo unspecified)	21µM	?	0	23µM	?
CCN(C(=O)c1coc(=O)c(Br)c1)c1ccc2c(c1)OCO2	1µM	?	0	1.5µM	?
CCOC(=O)c1c(C)[nH]c(CCC(=O)NCc2ccc(CC)cc2)c1C	18µM	-	-	?	-
OCCCNc1cc(-c2ccccc2)nc2cc(-c3ccc(F)cc3)nn12	5.2µM	?	-91	8.2µM	?
COc1ccc(NC(=O)c2ccc3c(c2)c(C)c(C)n3Cc2ccc(F)cc2)cc1	4.6µM	-	-	5.2µM	-
CNC(=O)c1cc(C(=O)c2ccc(F)cc2Cl)c[nH]1	0	0	0	0	0
CCSc1ccc2nnc(-c3cccc(F)c3)n2n1	?	0	0	0	?
SMILES	TDP1 cell noCPT	HT1080NT lethal	IL-1B inflam inh	TDP1 cell CPT	HT1080 IDH1KD tx
COc1cc(OC)c(OC)cc1CN1CCOc2ccc(CN3CCN(C(C)=O)CC3)cc2C1	21µM	-	-	0[9.04 µM]	-
Cc1c(Cl)cccc1NC(=S)NCCc1ccc(F)cc1	0	0	-82	0	0
COc1cccc(CNC(=O)Cn2ccc3cc(S(=O)(=O)N4CCC(C)CC4)ccc32)c1	?	0	0	?	0
COc1cc2c(cc1OC)C(COc1ccc(C(C)C)cc1)N(C(=O)c1ccc(S(=O)(=O)N3CCCC3)cc1)CC2 (stereo unspecified)	20.6µM	-	-	?	-
COc1ccc(OCC(O)CN2CCN(c3ccccc3)CC2)cc1 (stereo unspecified)	0	0	0	0	0
CC1CC(=O)N(CC(=O)Nc2ccc(F)cc2)c2ccccc2S1(=O)=O (stereo unspecified)	0	0	0	0	0
CC1=CC(=O)C=C(C)C1=NOc1ccccc1[N+](=O)[O-]	2.1µM	0	?	1.3µM	0
C#CCNC(=O)c1csc([C@@H]2O[C@H](CO)[C@@H](O)[C@H]2O)n1	?	0	0	16µM	?
